Assay outcomes from PubChem BioAssay.
FMDV antiviral = foot and mouth disease virus antiviral activity | FMDV antiviral cell-based qHTS | Potency, µM (top dose mostly 57.9 µM), inactives show at the top dose activity change, negative = inhibition, actives largely listed as inhibitors | hit rate 1.2% among 410,000 | AID 1159524; calls by dose curve; tested in HEK293T cells; note: read-out not given here; potency is the fitted concentration of half-maximal effect; nearly all actives have a fitted effect of over 45% in size
Lassa entry inh = blocks Lassa virus binding to or entry into cells. Potency, µM (top dose mostly 37.9 µM), for the others: at the top dose activity change, negative = inhibition, most hits filed as inhibitors. Lassa virus pseudotype entry inhibition, cell reporter. hit rate 1.2% among 300,000; calls by dose curve; tested in HEK293 cells; note: potency is the fitted concentration of half-maximal effect; nearly all actives have a fitted effect of over 50% in size
Marburg entry inh = Marburg virus entry inhibition; Marburg virus pseudotyped entry inhibition, cell reporter; Potency, µM (series often up to 37.8 µM), inactives show at the highest dose activity change, negative = inhibition, hits mostly inhibitors; hit rate 1.8% among 300,000; AID 540276; calls by dose curve; tested in HEK293 cells; note: potency is the fitted concentration of half-maximal effect
HCMV antiviral = blocks human cytomegalovirus replication; activity change, negative = inhibition, % at 57.5 µM; HFF cells, HCMV-luciferase reporter, 72 h; active compounds read low; hit rate 4.5% among 410,000; in the data active = activity change below about -60%; inconclusive = no clear call, values can overlap the other calls; inactive = above about -39%
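Inhibition of viral replication was scored as loss of reporter luminescence in HFFs infected with HCMV-luciferase (MOI 1 PFU/cell) for 72 h; compounds tested at 2 doses, normalized to buffer and Salinomycin controls.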
HCV inhibitor = HCV inhibition; hit rate 3.4% among 340,000; Huh7.5.1 HCVcc-Cre infection, luciferase reporter, 44 h; Potency, µM (series often up to 41.8 µM), for the others: at the highest dose activity change, negative = inhibition, actives largely listed as inhibitors; active = well fitted inhibition curve with a large enough effect; inconclusive = small, poorly fitted or top-dose-only effect, or another doubt; inactive = no such curve, though single readings can be large or run the other way; note: potency is the fitted concentration of half-maximal effect
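A cell-based infection assay in which seeded cells (1,000 per well) receive test compound after 4 h, are inoculated with HCVcc-Cre at approximately 0.5 moi, and are incubated 44 h before luminescence detection.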
Active calls of the source: *; ? = inconclusive; · = no result given; ! = not active in a repeat; [ ] = another dose, or the depositor's remark. In the library only some 7.9% were active in any assay of this set; here they are far more common. % is set by controls: 0 for no effect and ±100 for the full control effect.

SMILES	FMDV antiviral	Lassa entry inh	Marburg entry inh	HCMV antiviral	HCV inhibitor
CCC(=O)C1=C(c2ccccc2)N(C(=O)CC)n2c(nnc2C2CCCCC2)S1	-7.4%	2.3%[46.1 µM]	·	22.5	·
CCN1C(=O)[C@@H]2[C@H]3[C@H](O)[C@H](O)CC(=NO[C@@H](C)c4cc(-c5c(C)cc(C)cc5C)no4)[C@@H]3CC[C@H]2C1=O	·	·	-12.7%[14.2 µM]	·	·
CN(C)C(=O)c1cccc(-c2cnc3c(NC=O)cc(-c4ccccc4F)cn23)c1	-5.1%	·	·	138.7	·
CCC(CC)C(=O)N(C)c1c(C)nc2c(OCCC3CCCCC3)cccn12	?	·	·	-19.4	·
CCOc1ccc(NC(=S)NC(=O)/C=C/c2ccc(C)cc2)c([N+](=O)[O-])c1	-21.8%	?	?	?	-30.8%
CC1CCc2nc(N)c(C#N)c(-c3ccncc3)c2C1 (stereo not given)	-13.9%	27.0%	-1.1%	-23.3	9.7%
O=C(O)c1cccc(Nc2nc(-c3ccc([N+](=O)[O-])cc3)nc3ccccc23)c1	-7.9%	·	·	-70.8*	0.2%
Cc1cccc(C)c1NC(=O)Nc1ccc(S(N)(=O)=O)cc1	-23.3%	·	·	-2.6	10.8%
O=C(Cn1c(=O)oc2ccccc21)N1CCCC1	0.0%	0.5%[46.1 µM]	?	25.7	12.4%
O=c1[nH]c2ccccc2n1C1CCN(C(c2cccs2)c2nnnn2Cc2ccccc2)CC1 (stereo not given)	-4.8%	·	·	-95.9*	·
O=C(Nc1cccc(S(=O)(=O)NC2=NCCCCC2)c1)c1ccc(Cl)cc1	?	?	?	-68.4*	?
Cc1cc(NC(=O)CN2C(=O)CC(c3ccco3)Sc3ccccc32)no1 (stereo not given)	-2.4%	·	·	·	35.5µM*
COc1ccccc1OCCCCCc1c(C)n[nH]c1C	?	0.1%	-19.2%	-61.4*	?
Cc1c(C(=O)N2CCCCC2)oc2ccc(Br)cc12	91.6%	-2.2%	2.5%	16.0	22.4µM*
CCOC(=O)CNC(=O)CSc1ncnc2c1cnn2-c1ccc(C)cc1	8.8%	?	?	-7.5	17.0%
COc1ccc(CCNC(=O)C(=O)c2c(C)n(C)c3ccccc23)cc1OC	-6.3%	·	·	0.5	-6.0%
CCOC(=O)c1cnn(-c2ccc(Cl)cc2)c1C1CCN(C(=O)OC(C)(C)C)CC1	?	3.26µM*	?	-23.7	12.6µM*
CC1=C(C(=O)OC2CCCC2)C(c2ccccc2Cl)CC(=O)N1 (stereo not given)	0.0%	-20.6%[46.1 µM]	-0.6%[46.1 µM]	-29.3	·
COc1cc2c(cc1OC)C(c1ccc3c(c1)Cc1ccccc1-3)OC(=O)C2 (stereo not given)	·	·	·	5.3	·
COC(=O)c1cc(S(=O)(=O)C(C)C)c(S(C)=O)s1 (stereo not given)	-17.5%	-2.1%[46.1 µM]	11.2µM*	-66.4*	16.9%
CCS(=O)(=O)c1ncc(Cl)c(C(=O)Nc2ccc(S(=O)(=O)N(C)c3ccccc3)cc2)n1	22.4µM*	?	11.2µM*	-100.9*	?
Cn1nccc1C(=O)NCc1ccc2c(c1)CCN2C(=O)c1ccc(Cl)cc1	1.4%	?	·	-15.4	·
CCOC(=O)CNC(=O)CSc1ncnc2c1cnn2-c1ccc(OC)cc1	0.0%	?	11.2µM*	50.1	-4.0%
COc1ccc(OC)c(C(c2nnnn2Cc2ccccc2)N2CCC(C(N)=O)CC2)c1 (stereo not given)	8.4%	-22.0%	-16.8%	9.4	8.5%
CCOC(=O)c1ccc(NC(=O)C2CCN(C(=O)N3CC(C)Oc4ccc(C)cc43)CC2)cc1 (stereo not given)	-23.8%	10.5%[46.1 µM]	·	-24.4	·
SMILES	FMDV antiviral	Lassa entry inh	Marburg entry inh	HCMV antiviral	HCV inhibitor
Cc1ccccc1-c1cc(N(C)Cc2ccco2)ncn1	4.2%	·	·	·	·
Cc1nn2c(=O)cc(COC(=O)c3cccc(NC(=O)COc4ccc(C)c(C)c4)c3)nc2s1	15.3%	10.5%[46.1 µM]	·	-61.7*	·
O=C(OCCNc1nc(-c2ccccc2)nc2ccccc12)c1ccncc1	-28.6%	·	·	?	15.8µM*
CCC(=O)Nc1ccc(C(=O)N/N=C/c2ccccc2[N+](=O)[O-])cc1	30.7%	?	13.9%	69.9	26.6%
O=C(NCc1ccncc1)c1cnn(-c2nccc(-c3cccs3)n2)c1C1CC1	-1.2%	·	·	·	·
Cc1ccc(-c2nnc(Nc3ccc(O)cc3)c3ccccc23)cc1S(=O)(=O)N1CCCCC1	-7.3%	1.4%[46.1 µM]	·	-90.2*	·
O=C(NCc1cccnc1)C1CCN(C(=O)c2ccc(Cl)cc2Cl)CC1	-20.1%	1.2%	0.2%	6.2	5.3%
